Data from PubChem BioAssay (EPA / NIEHS).
Records with an inconclusive call do not appear. The source made the active and inactive calls. How the source made its calls: active means hit-call score of the fitted dose curve at least 0.9, where 1 is the maximum; inconclusive means response in the unintended direction; inactive means score below 0.9.

experiment: ATG_M_19_TRANS: Attagene TRANS-FACTORIAL HepG2 Assay for M19 Transcription Factor (Internal Marker) (AID 2282974); details: HepG2 Attagene TRANS-FACTORIAL M19 internal marker reporter
Method: ATG_TRANS is a cell-based, multiplexed-readout assay that uses HepG2, a human liver cell line, with measurements taken at 24 hours after chemical dosing in a 24-well plate.ATG_M_19_TRANS is one of 30 assay component(s) measured or calculated from the ATG_TRANS assay. It is designed to make measurements of mRNA induction, a form of inducible reporter, as detected with fluorescence intensity signals by Reverse transcription polymerase chain reaction (RT-PCR) and Capillary electrophoresis technology.Data from the assay component ATG_M_19_TRANS was analyzed into 1 assay endpoint. This assay endpoint, ATG_M_19_TRANS, was analyzed in the positive analysis fitting direction relative to DMSO as the negative control and baseline of activity. Using a type of inducible reporter, measures of mRNA for gain-of-signal activity can be used to understand the background control at the transcription factor-level as they relate to the gene . Furthermore, this assay endpoint can be referred to as a secondary readout, because this assay has produced multiple assay endpoints where this one serves a background control function. To generalize the intended target to other relatable targets, this assay endpoint is annotated to the background measurement intended target family, where the subfamily is internal marker.
Human liver HepG2 cells are transiently transfected with multiple reporter transcription units (MRTUs) in 6-well plates using FuGene 6 reagent (Roche; 3 ml FuGene/1 mg DNA). The MRTU constructs are regulated by a cis-regulating element (promoter). […] A major difference between the CIS and TRANS system is that in CIS activities of endogenous TFs are measured, whereas the TRANS assay evaluates changes in activities of exogenous, chimeric NR-Gal4 proteins. […] At the end of 24 hour incubation, total RNA was isolated using TriZol reagent (Invitrogen). The isolated RNA is then reverse-transcribed using oligo(dT) primer and Mo-MLV reverse transcriptase (Invitrogen) with DNAse I (Ambion) treatment for 30 min. The one-tenth of the produced cDNA was amplified by PCR using Taq DNA polymerase (Invitrogen) and two reporter sequence-specific primers. The PCR products were fluorescently labeled by primer extension with 6-arboxyfluorescein (6-FAM) 5'-labeled reporter sequence-specific primer (2 min at 95 C, 20 s at 68 C and 10 min at 72 C) and these products were digested with 5U of HpaI (New England Biolabs) for 2h at 37 C. The fragments were purified using Qiaquick PCR columns (Qiagen), analyzed on an ABI 3130xL genetic analyzer (Applied Biosystems) with peak positions identified by using a set of X-rhodamine (ROX)-labeled MapMarker1000 molecular weight standards (BioVentures). The raw capillary electrophoresis data was processed using Attagraph software (Attagene).

outcome, inactive:
C[C@H]1C[C@H]2[C@@H]3CCC4=CC(=O)C=C[C@]4(C)[C@@]3(F)[C@@H](O)C[C@]2(C)[C@@]1(O)C(=O)CO, CCCCCCCCCC/C=C/C1CC(=O)OC1=O (stereo not given), CC(C)(Oc1ccc(Cl)cc1)C(=O)O, C=CCOCC(CC)(CO)COCC=C, CC=CC(=O)O, COc1ccc2ccccc2c1, CC(C)n1c(/C=C/[C@@H](O)C[C@@H](O)CC(=O)O)c(-c2ccc(F)cc2)c2ccccc21, CCCN[C@H]1CCc2nc(N)sc2C1, C/C=C(\C)C(=O)OCC/C=C\CC, Cc1cc2nc3c(=O)[nH]c(=O)nc-3n(C[C@H](O)[C@H](O)[C@H](O)CO)c2cc1C, Cc1ccccc1S(N)(=O)=O, CCCCCCCCCCCCCC, O=C(O)Cc1c[nH]c2ccccc12, Nc1nnc(-c2ccc([N+](=O)[O-])o2)o1, N#CCN(CC#N)CCN(CC#N)CC#N, CCCCCC1CCCC(=O)O1 (stereo not given), CC[N+](CC)(CC(=O)Nc1c(C)cccc1C)Cc1ccccc1, C[Si](C)(C)O[Si](C)(C)O[Si](C)(C)C, CCC(C)=NO, CN(C)CCC(c1ccc(Cl)cc1)c1ccccn1 (stereo not given), c1ccc2c(c1)Oc1ccccc1S2, CCO[Si](CCCN)(OCC)OCC, O=C(CC(C(=O)OC1CCCCC1)S(=O)(=O)O)OC1CCCCC1 (stereo not given), Cc1ccnc(N)c1, C=CN1CCCCCC1=O, CCCCC(CC)COC(=O)CS (stereo not given), CC(=O)OC(C)(C)Cc1ccccc1, O=[N+]([O-])c1ccccc1C(F)(F)F, CC1=NN(c2cc(Cl)c(S(=O)(=O)O)cc2Cl)C(=O)C1N=Nc1ccc(S(=O)(=O)O)cc1 (stereo not given), Cc1ccccc1S(=O)(=O)O, c1ccc(CNc2ncnc3nc[nH]c23)cc1, CCOc1ccc2c(c1)C(C)CC(C)(C)N2 (stereo not given), CCCCCCC1CCC(=O)O1 (stereo not given), CCCCCCCCCCC1CO1 (stereo not given), CCOC(=O)c1ccccc1, COCCCN, O=C(O)c1cc(Cl)cc(Cl)c1O, CCCC(=O)OC/C=C(\C)CCC=C(C)C, CCCCOC(=O)COc1ccc(Cl)cc1Cl, CCCCCCOC(=O)CCCCCCCC(=O)OCCCCCC
